# Measurements from PubChem BioAssay (NCI).
# This is part of a sample that, as a whole, favours compounds with a hit. Of some 83,000 tested, about 20% had one in any assay.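 Results are percent growth after 48 hours of single-concentration exposure. 100 means growth as in untreated cells, lower positive values show inhibition; negative values down to -100 show cell death.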 Values without a mark were called inactive. Activity calls are given as the source filed them. How the source made its calls: active means growth percent below 10; inactive means the rest.
# How the values were obtained:
# Assay in all cases: NCI-60 one-dose screen, 48 h (100 = growth as untreated, 0 = no growth, -100 = all killed)
# Conditions in all cases: 10 µM unless noted
# [1] = test system: SR leukemia
# [2] = test system: OVCAR-5 ovarian
# [3] = test system: IGROV1 ovarian
# [4] = test system: OVCAR-3 ovarian
# [5] = test system: HS 578T breast
# [6] = test system: NCI/ADR-RES ovarian
# [7] = test system: T-47D breast
# [8] = test system: BT-549 breast
# [9] = test system: MDA-MB-435 melanoma
# [10] = test system: SW-620 colon
# [11] = test system: MCF7 breast
# [12] = test system: HCT-116 colon
# [13] = test system: HCC-2998 colon
# [14] = test system: KM12 colon
# [15] = test system: RPMI-8226 leukemia
# [16] = test system: OVCAR-8 ovarian
# [17] = test system: OVCAR-4 ovarian
# [18] = test system: SK-OV-3 ovarian
Structure (SMILES),growth [1],growth [2],growth [3],growth [4],growth [5],growth [6],growth [7],growth [8],growth [9],growth [10],growth [11],growth [12],growth [13],growth [14],growth [15],growth [16],growth [17],growth [18]
Cl.Fc1c[c-]c(-c2ccccn2)c(F)c1.[Pt].c1ccc([PH+](c2ccccc2)c2ccccc2[PH+](c2ccccc2)c2ccccc2)cc1,-6.47% (active),-94.3% (active),-77.9% (active),-96.4% (active),-50.3% (active),-35.5% (active),-80.2% (active),-70.2% (active),-93.5% (active),-81.6% (active),-79.3% (active),-68% (active),-76.6% (active),-90.6% (active),–,–,–,–
CCCn1nc(-c2ccccc2)c2c(-c3ccccc3)onc2c1=O,–,87.7%,72.5%,91.8%,67.7%,68.5%,–,71.5%,8.42% (active),43.5%,40.9%,58.9%,85.3%,60%,70.2%,102%,79.7%,83.6%
Clc1ccc2c(NCCCN3CCN(c4nc(N5CCOCC5)nc5ccccc45)CC3)ccnc2c1,–,60.6%,50.4%,-40.8% (active),17.2%,25.1%,–,59.3%,-86.5% (active),-20.3% (active),-3.49% (active),-0.752% (active),-57.5% (active),25%,-39.5% (active),16.1%,50.3%,108%
CCCCNC(=O)NS(=O)(=O)c1ccc(N2N=C(c3ccc(C)cc3C)CC2c2ccc(N(C)C)cc2)cc1 (configuration not stated),–,84.6%,89.9%,51.2%,88.1%,46.8%,70.4%,45.6%,9.98% (active),61.8%,37.4%,39.3%,46.1%,49.2%,34.2%,57.7%,64%,97.7%
C#CC[C@H](N)C(=O)O,–,93.2% [20 µM],106% [20 µM],111% [20 µM],111% [20 µM],108% [20 µM],102% [20 µM],106% [20 µM],102% [20 µM],103% [20 µM],91.7% [20 µM],96.3% [20 µM],116% [20 µM],105% [20 µM],106% [20 µM],99.2% [20 µM],107% [20 µM],105% [20 µM]
C=C(C)[C@@H]1CC[C@]2(CO)CC[C@]3(C)[C@H](CC[C@@H]4[C@@]5(C)C=C(C#N)C(=O)C(C)(C)[C@@H]5CC[C@]43C)[C@@H]12,–,36.3%,24.1%,-49.2% (active),29.3%,13.1%,–,29.3%,17.8%,5.54% (active),1.77% (active),10.5%,8.97% (active),6.43% (active),-20.9% (active),22.2%,26.9%,37.9%
C=C1c2c(C)nn(-c3ccc(S(N)(=O)=O)cc3)c2N(C)C23CC1C1(C)c4c(C)nn(-c5ccc(S(N)(=O)=O)cc5)c4N(C)C(C)(CC12)C3 (configuration not stated),–,64%,49.1%,41.6%,54.3%,79.2%,–,49.6%,32.9%,39.2%,15.9%,14.4%,47%,33.1%,-64% (active),40.1%,39.3%,57.6%
Cc1cnc(Nc2ccc(OCCN3CCCC3)cc2)nc1NCc1ccco1,–,78.1%,71%,82.7%,80.3%,101%,–,78.2%,84.1%,67.5%,50.8%,40.5%,87%,22.7%,50.7%,95.1%,59.4%,108%
N#Cc1c(NC(=O)c2cccc(C(F)(F)F)c2)sc2c1CCC(=O)C2,–,12.9%,-50.7% (active),-46.8% (active),1.32% (active),7.01% (active),-21.6% (active),-77.1% (active),-74.6% (active),-66.2% (active),7.82% (active),-63.7% (active),27.2%,-21.3% (active),-9.7% (active),10.4%,-80.7% (active),3.53% (active)
COc1ccc(Oc2nc(Nc3ccc(N4CCOCC4)nc3)ncc2NC(=O)c2cc(OC)cc(OC)c2)cc1,–,105%,80%,82.7%,86.8%,76%,–,80.2%,32.7%,75.8%,63.8%,72.1%,95.2%,64%,49%,77.8%,78.2%,88.6%
COc1ccc(Oc2nc(Nc3ccc(N4CCCCC4)nc3)ncc2NC(=O)c2cc(OC)cc(OC)c2)cc1,–,76.7%,58.3%,6.75% (active),44.6%,26.1%,–,56.5%,-30.6% (active),30.6%,9.76% (active),18.8%,65.8%,20.2%,24.4%,57%,56.7%,57.6%
C=C(C)[C@@H]1CC[C@]2(CNCCO)CC[C@]3(C)[C@H](CC[C@@H]4[C@@]5(C)CCC(N)[C@@](C)(CO)[C@@H]5CC[C@]43C)[C@@H]12 (some centres not stated),–,63.8%,61.6%,-43.4% (active),60.9%,83%,–,68.6%,-75.7% (active),-60.2% (active),-54.2% (active),-90.2% (active),-8.22% (active),-2.9% (active),-45.1% (active),10.7%,46.2%,75%
O=S(=O)(NCCNc1cc(-c2c(-c3cccc(O)c3)nc3sccn23)ccn1)c1ccc(Cl)cc1,–,107%,54.1%,64.2%,63.9%,87.6%,26%,50.2%,24.8%,89.2%,47.8%,57.4%,102%,59.6%,41.1%,51.1%,40.4%,75.1%
COc1ccc(-c2nc3sccn3c2/C=C/C(=O)c2c[nH]c3ccccc23)cc1,–,63.5%,79.2%,68.1%,74.9%,59.1%,56.1%,59.1%,88.9%,100%,69.8%,69.5%,67.4%,76.8%,154%,63.9%,42.6%,79.6%
